From PubChem BioAssay
The source made the active and inactive calls.

Key:
Albumin (Bos taurus) = Albumin (Bos taurus) (UniProt P02769); test: bovine serum albumin binders on microarray, profiling panel, artefact control for SMM control protein annotation, biochemical, small-molecule microarray, Alexa647 label, 635/667 nm fluorescence (AID 1118); conditions: BSA-A647 binding, fluorescence 635 nm, higher = more signal;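 also: score merges 667 nm emission intensity and signal-to-noise per printed compound spot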
[1] = small-molecule microarray binders of probe aXIP, primary screen, biochemical, NeuroSMM set, 635/667 nm fluorescence (AID 1119); conditions: higher = more signal, called active from +8 up or from −8 down;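 also: probe is the protein aXip251-270 applied at 1 µg/mL to compound-printed slides; binding of probe to printed compounds measured as 667 nm fluorescence plus signal to noise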
[2] = small-molecule binders of probe aNOTCH3, primary screen, biochemical, small-molecule microarray, 635/667 nm fluorescence (AID 1120); conditions: higher = more signal;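 also: probe is a biotin-tagged antibody raised against NOTCH3 rather than NOTCH3 protein; score merges spot fluorescence near 667 nm with spot signal to noise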
[3] = small-molecule binders of probe aNOTCH2, primary screen, biochemical, small-molecule microarray, 635/667 nm fluorescence (AID 1121); conditions: higher = more signal;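 also: score merges feature fluorescence read at 667 nm with its signal to noise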
[4] = molecular target: Carbonic anhydrase 2 (Homo sapiens) (UniProt P00918); test: CAII small-molecule binders, profiling panel, biochemical, small-molecule microarray, Alexa647-labelled CAII (AID 1122); conditions: CAII-A647 binding fluorescence, higher = more signal
[5] = COS7 lysate on small-molecule microarray, probe aHis, 635 nm (AID 1123); conditions: COS7 cell lysate, fluorescence, higher = more signal;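 also: z-score combines 667nm fluorescence intensity with signal-to-noise per printed compound spot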
[6] = compound binding in COS7 lysate, probe aLAP1, primary screen, cell lysate, small-molecule microarray (AID 1124); conditions: probe aLAP1, fluorescence, higher = more signal;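 also: lysate comes from COS7 cells expressing LAP1 and is applied at 0.3 µg/mL; score merges spot fluorescence near 667 nm with signal-to-noise over triplicate slides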
Sam68 (KHDRBS1) = test: Sam68 small-molecule binders, primary screen, biochemical, small-molecule microarray, 635 nm fluorescence (AID 1125); conditions: small-molecule microarray binding, higher = more signal;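 also: score merges 667 nm channel intensity with signal to noise over triplicate slides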
[7] = test system: Chordin-like protein 2 (CHRDL2); test: CHRDL2 small-molecule binders, primary screen, biochemical, small-molecule microarray, 635 nm fluorescence (AID 1126); conditions: small-molecule microarray binding, fluorescence 635 nm; higher = more signal;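 also: printed compound slides probed with Chrdl2 protein at 4 µg/mL for 1 h at 4 C; score merges 667 nm emission intensity with signal to noise over three replicate slides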
[8] = molecular target: Concanavalin-A (Canavalia ensiformis) (UniProt P02866); test: ConA small-molecule binders, primary screen, artefact control for SMM control protein annotation, biochemical, small-molecule microarray, Alexa647 label, 635 nm (AID 1127); conditions: ConA-A647 binding fluorescence, higher = more signal;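 also: z combines 667 nm emission intensity with signal-to-noise across three replicate slides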
[9] = anti-His antibody binders, primary screen, artefact control for SMM control protein annotation, biochemical, small-molecule microarray, 635 nm fluorescence (AID 1128); conditions: anti-His Alexa647 antibody binding, higher = more signal;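 also: score merges feature fluorescence with signal-to-noise for each printed compound spot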
[10] = test system: Human papillomavirus type 1a E7 protein (residues 1-88); test: HPV1a E7 small-molecule binders, primary screen, biochemical, small-molecule microarray, residues 1-88, 635 nm (AID 1129); conditions: small-molecule microarray binding, fluorescence 635 nm; higher = more signal
[11] = molecular target: Focal adhesion kinase 1 (Homo sapiens) (UniProt Q05397); test: small-molecule microarray binders of FAK, primary screen, biochemical, 635/667 nm fluorescence, BSA, DTT (AID 1130); conditions: PTK2 binding, 635 nm fluorescence, higher = more signal;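 also: composite of spot emission at 667 nm and signal to noise over triplicate slides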
[12] = test system: Fibrinogen (Alexa647-labelled); test: fibrinogen binders on compound microarrays, profiling panel, artefact control for SMM control-protein annotation, biochemical, small-molecule microarray, 635/667 nm fluorescence (AID 1131); conditions: fibrinogen-A647 binding fluorescence, higher = more signal;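 also: z-score merges 667 nm fluorescence with per-spot signal-to-noise over triplicate slides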
[13] = molecular target: Follistatin (Homo sapiens) (UniProt P19883); test: follistatin binders on small-molecule microarrays, primary screen, biochemical, small-molecule microarray, 635/667 nm fluorescence (AID 1132); conditions: FST binding, 635 nm fluorescence, higher = more signal
[14] = molecular target: Fibroblast growth factor 2 (Homo sapiens) (UniProt P09038); test: FGF2 binders on small-molecule microarrays, primary screen, biochemical, small-molecule microarray, 635/667 nm fluorescence (AID 1133); conditions: small-molecule microarray binding, FGF2, fluorescence 635/667; higher = more signal
[15] = mitochondrial membrane potential change in A549 cells, profiling panel, cell-based, JC-1 fluorescence, basal, 24 h, 100 nL (AID 1138); conditions: higher = more signal;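 also: A549 lung adenocarcinoma cells under basal conditions with no added stimulus; test concentration not given here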
Lefty1 = Lefty1 binders on small-molecule microarrays, primary screen, biochemical, small-molecule microarray, 635/667 nm fluorescence (AID 1139); conditions: small-molecule microarray binding, fluorescence 635/667; higher = more signal
[16] = test system: wheat germ agglutinin (Triticum aestivum), Alexa647-labelled; test: wheat germ agglutinin binders on compound microarrays, profiling panel, artefact control for SMM control-protein annotation, biochemical, small-molecule microarray, 635/667 nm fluorescence (AID 1140); conditions: WGA-A647 binding, 635 nm fluorescence, higher = more signal;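 also: score merges 667 nm feature emission with signal to noise over triplicate slides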
[17] = molecular target: Luciferin 4-monooxygenase (Photinus pyralis) (UniProt P08659); test: firefly luciferase enzyme inhibitors, primary screen, biochemical, luminescence, purified enzyme, 2006 set (AID 1141); conditions: SteadyGlo luminescence, 30 min, higher = more signal, called active from +8 up or from −8 down;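 also: cell-free assay with purified firefly luciferase at 100 ng per well in PBS; test concentration not given here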
Sequence of Luciferin 4-monooxygenase (Photinus pyralis) (P08659 whole entry, looked up): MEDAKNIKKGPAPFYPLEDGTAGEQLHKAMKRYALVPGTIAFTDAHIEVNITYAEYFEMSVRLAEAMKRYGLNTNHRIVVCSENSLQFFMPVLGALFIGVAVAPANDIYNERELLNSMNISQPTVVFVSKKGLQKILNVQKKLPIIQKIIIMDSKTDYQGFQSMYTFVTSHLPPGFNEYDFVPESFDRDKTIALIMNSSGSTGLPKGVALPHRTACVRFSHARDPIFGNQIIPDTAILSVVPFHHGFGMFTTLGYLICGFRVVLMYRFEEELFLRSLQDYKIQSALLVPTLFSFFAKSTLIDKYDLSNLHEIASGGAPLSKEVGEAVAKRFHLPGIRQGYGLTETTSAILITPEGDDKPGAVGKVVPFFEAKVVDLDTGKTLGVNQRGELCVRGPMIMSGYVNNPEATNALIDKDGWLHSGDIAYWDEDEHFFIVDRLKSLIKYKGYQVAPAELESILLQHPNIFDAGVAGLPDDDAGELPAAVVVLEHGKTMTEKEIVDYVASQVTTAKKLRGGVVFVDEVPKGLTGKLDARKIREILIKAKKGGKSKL

Sequence of Follistatin (Homo sapiens) (P19883 whole entry, looked up): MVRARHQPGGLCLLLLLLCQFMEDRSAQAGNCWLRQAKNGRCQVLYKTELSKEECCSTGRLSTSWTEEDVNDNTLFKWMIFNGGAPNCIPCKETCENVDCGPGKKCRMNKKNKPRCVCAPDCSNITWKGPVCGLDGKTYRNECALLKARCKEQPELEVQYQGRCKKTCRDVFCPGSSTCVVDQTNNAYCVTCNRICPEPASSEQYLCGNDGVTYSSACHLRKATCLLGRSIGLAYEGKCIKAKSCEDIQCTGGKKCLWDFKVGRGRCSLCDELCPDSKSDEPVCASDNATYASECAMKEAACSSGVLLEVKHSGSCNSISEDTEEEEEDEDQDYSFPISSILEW
Sequence of Focal adhesion kinase 1 (Homo sapiens) (Q05397 whole entry, looked up): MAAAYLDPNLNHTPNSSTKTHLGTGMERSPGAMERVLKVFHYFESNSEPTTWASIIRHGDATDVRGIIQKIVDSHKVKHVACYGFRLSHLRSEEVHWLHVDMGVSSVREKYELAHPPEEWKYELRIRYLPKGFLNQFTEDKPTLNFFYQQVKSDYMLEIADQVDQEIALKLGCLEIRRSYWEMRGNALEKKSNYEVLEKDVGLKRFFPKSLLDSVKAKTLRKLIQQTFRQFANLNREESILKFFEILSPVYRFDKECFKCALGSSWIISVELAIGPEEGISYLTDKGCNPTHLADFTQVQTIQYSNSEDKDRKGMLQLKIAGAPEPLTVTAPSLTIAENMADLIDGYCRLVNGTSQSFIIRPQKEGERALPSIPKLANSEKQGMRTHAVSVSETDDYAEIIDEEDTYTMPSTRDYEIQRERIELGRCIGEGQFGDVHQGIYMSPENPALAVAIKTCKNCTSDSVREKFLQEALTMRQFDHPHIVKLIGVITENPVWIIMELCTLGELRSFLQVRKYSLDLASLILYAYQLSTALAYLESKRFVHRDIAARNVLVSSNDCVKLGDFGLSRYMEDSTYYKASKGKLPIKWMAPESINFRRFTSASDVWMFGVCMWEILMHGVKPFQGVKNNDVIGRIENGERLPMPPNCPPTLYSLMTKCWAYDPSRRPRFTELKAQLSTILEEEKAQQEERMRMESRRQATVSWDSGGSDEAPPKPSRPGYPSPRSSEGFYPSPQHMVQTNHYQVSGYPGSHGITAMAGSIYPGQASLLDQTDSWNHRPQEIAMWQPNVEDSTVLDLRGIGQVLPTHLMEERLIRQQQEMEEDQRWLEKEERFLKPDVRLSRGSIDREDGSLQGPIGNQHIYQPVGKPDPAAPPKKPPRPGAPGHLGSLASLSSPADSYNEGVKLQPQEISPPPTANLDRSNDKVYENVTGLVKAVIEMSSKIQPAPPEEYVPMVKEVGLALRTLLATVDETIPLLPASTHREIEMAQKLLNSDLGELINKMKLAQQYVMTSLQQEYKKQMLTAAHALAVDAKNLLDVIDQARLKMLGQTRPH
Sequence of Fibroblast growth factor 2 (Homo sapiens) (P09038 whole entry, looked up): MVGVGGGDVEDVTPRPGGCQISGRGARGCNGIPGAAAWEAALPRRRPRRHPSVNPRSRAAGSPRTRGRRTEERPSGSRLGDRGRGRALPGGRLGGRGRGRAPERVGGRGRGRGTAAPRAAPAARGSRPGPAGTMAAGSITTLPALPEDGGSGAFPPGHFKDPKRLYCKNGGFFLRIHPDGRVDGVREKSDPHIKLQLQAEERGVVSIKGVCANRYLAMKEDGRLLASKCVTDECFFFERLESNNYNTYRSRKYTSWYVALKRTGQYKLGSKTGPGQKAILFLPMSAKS
Sequence of Concanavalin-A (Canavalia ensiformis) (P02866 whole entry, looked up): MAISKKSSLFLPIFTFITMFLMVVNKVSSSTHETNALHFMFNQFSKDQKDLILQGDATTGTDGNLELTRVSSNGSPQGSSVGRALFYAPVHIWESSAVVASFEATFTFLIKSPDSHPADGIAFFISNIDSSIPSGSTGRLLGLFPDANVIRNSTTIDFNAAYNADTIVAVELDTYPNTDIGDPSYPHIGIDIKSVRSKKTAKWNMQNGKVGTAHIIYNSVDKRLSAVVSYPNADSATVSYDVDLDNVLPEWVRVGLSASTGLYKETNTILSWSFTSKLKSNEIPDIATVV
Sequence of Albumin (Bos taurus) (P02769 whole entry, looked up): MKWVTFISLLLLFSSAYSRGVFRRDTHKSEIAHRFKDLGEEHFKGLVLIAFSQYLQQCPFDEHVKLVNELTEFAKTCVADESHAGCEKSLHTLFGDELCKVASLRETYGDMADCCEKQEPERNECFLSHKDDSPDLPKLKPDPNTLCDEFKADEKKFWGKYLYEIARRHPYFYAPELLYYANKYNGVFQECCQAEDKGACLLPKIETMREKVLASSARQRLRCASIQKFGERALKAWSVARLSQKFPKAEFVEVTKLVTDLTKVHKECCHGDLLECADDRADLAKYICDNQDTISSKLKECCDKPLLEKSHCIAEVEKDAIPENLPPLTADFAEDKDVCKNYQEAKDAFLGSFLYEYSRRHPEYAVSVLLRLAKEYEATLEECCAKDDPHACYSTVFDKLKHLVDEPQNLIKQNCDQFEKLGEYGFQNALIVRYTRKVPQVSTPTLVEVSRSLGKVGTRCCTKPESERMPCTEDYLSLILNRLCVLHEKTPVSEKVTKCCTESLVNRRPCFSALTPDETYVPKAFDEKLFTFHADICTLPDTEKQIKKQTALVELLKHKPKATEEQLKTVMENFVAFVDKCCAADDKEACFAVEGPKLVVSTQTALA

Compound | composite z-score (Albumin (Bos taurus)) | composite Z-score [1] | composite z-score [2] | composite z-score [3] | composite z-score [4] | composite z-score [5] | composite z-score [6] | composite z-score (Sam68 (KHDRBS1)) | composite z-score [7] | composite z-score [8] | composite z-score [9] | composite z-score [10] | composite z-score [11] | composite z-score [12] | composite z-score [13] | composite z-score [14] | z-score [15] | composite z-score (Lefty1) | composite z-score [16] | z-score [17]
CC(C)CON=C1C[C@@H](O)[C@@H](O)[C@@H]2[C@@H]3C(=O)N(C(C)(C)C)C(=O)[C@@H]3CC[C@H]12 | -0.135 | 0.3 (inactive) | 0.0039 | -0.124 | 0.11 | 1.36 | 0.057 | 1.01 | 0.297 | -1.23 | 1.15 | -0.264 | -0.0405 | 0.0972 | -0.924 | -0.546 | -0.125 | -0.52 | -0.0283 | 0.473 (inactive)
C=COC[C@@H]1CN2[C@@H](CC[C@@H](C)[C@@H]2c2ccc(Br)cc2)C(=O)O1 | 0.0494 | 0.686 (inactive) | -0.161 | -0.14 | 0.0173 | 0.043 | 0.008 | -0.0284 | 0.407 | -0.563 | -0.559 | 0.151 | 0.18 | 0.212 | 0.0793 | -0.285 | -1.25 | 0.0005 | -0.0681 | 0.49 (inactive)
COC(=O)CC=C[C@@H](C)[C@@H](C=NOC[C@@H](O)[C@H]1O[C@@H]2OC(C)(C)O[C@@H]2[C@H]1O)NS(=O)(=O)c1ccc(C)cc1 | -0.0786 | -0.72 (inactive) | -0.215 | -0.289 | -0.0777 | -0.152 | -0.372 | 0.524 | 0.42 | -0.137 | 1.93 | 0.607 | -0.196 | -0.174 | 0.597 | 0.276 | -0.656 | 0.223 | 0.0146 | 0.543 (inactive)
CO[C@H]1COC(=O)CC=C[C@@H](C)[C@H](OC)COC(=O)[C@@H]2CCCN2C(=O)CC=C[C@@H]1C | -0.871 | 0.668 (inactive) | -0.0077 | -0.107 | -0.377 | -0.339 | -0.322 | 0.672 | 1.32 | -0.222 | 0.118 | -0.834 | -0.145 | -1.02 | 1.39 | 1.01 | 0.0624 | 1.57 | -0.483 | -0.813 (inactive)
C#CCCCON=C1C[C@@H](O)[C@@H](O)[C@@H]2[C@@H]3C(=O)N(C(C)(C)C)C(=O)[C@@H]3CC[C@H]12 | 0.725 | -0.483 (inactive) | 0.0306 | -0.0272 | -0.466 | 0.126 | 0.0192 | -0.454 | 0.557 | -0.482 | 0.0217 | -0.204 | -0.0811 | 0.589 | -0.861 | -0.127 | -0.049 | -0.912 | 0.903 | 0.541 (inactive)
COC(=O)NCC=Cc1nc(CCCO)co1 | 0.782 | 0.678 (inactive) | -0.0362 | -0.153 | -0.0958 | 0.549 | 0.215 | 0.559 | 0.809 | 0.161 | 0.53 | 0.804 | -0.0457 | 0.0947 | 0.614 | 0.564 | -0.223 | 0.706 | -0.0407 | 0.604 (inactive)
CC(C)CON=C1C[C@@H](O)[C@@H](O)[C@@H]2[C@@H]3C(=O)N(C[C@@H]4CCCO4)C(=O)[C@@H]3CC[C@@H]12 | 0.268 | 0.223 (inactive) | -0.0967 | -0.14 | 0.165 | 0.421 | 0.419 | 0.12 | -0.39 | -0.339 | 0.0488 | -0.0845 | 0.348 | 0.222 | -0.341 | -0.0796 | 0.221 | -0.399 | 0.561 | 0.141 (inactive)
Cn1c(=O)n2n(c1=O)[C@H]1[C@H](O)[C@@H]3O[C@@H]3C(=NOCc3ccccc3)[C@H]1CC2 | 0.0494 | -0.054 (inactive) | -0.112 | -0.14 | 0.487 | 0.444 | -0.0493 | 0.557 | -0.37 | -0.136 | 0.192 | -0.624 | 0.13 | -0.867 | -0.104 | -0.478 | 0.874 | 0.3 | 0.349 | -0.101 (inactive)
C[n+]1ccc(-c2ccc(CO)cc2)cc1 | -0.619 | 2.7 (inactive) | -0.0377 | -0.157 | 0.68 | -0.702 | 0.372 | 0.364 | 1.54 | 1.11 | 0.658 | -0.676 | -0.332 | -0.168 | 1.55 | 1.35 | -0.666 | 1.61 | 1.48 | -0.288 (inactive)
CO[C@H]1COC(=O)[C@H](C)NC(=O)[C@@H](C)COC(=O)[C@H]2CCCN2C(=O)CC=C[C@H]1C | -0.74 | -0.533 (inactive) | -0.178 | -0.148 | -0.273 | -0.414 | -0.0354 | 0.476 | 1.17 | -0.229 | -0.395 | 0.185 | 0.0089 | -0.157 | 0.593 | 0.806 | -0.392 | 0.632 | -0.375 | 0.574 (inactive)
CO[C@@H]1COC(=O)[C@@H](C)NC(=O)CC=C[C@@H](C)[C@H](NS(=O)(=O)c2ccc(C)cc2)COC(=O)[C@H](C)NC(=O)CC=C[C@H]1C | -1.05 | 1.05 (inactive) | -0.0647 | -0.184 | -0.333 | -0.634 | -0.192 | 0.643 | 1.16 | -1.05 | -0.0135 | -0.693 | -0.0691 | -0.965 | 0.848 | 0.0303 | 1.07 | 0.895 | -0.694 | -1.15 (inactive)
